Results from PubChem BioAssay AID588856 (National Center for Advancing Translational Sciences (NCATS), 2011).
The campaign covered roughly 410,000 compounds. About 3,100 (0.76%) were called active. Shown is part of a subset that was picked to be rich in actives. A number with no mark means an inactive call. Calls follow the shape of the dose curve; as a rule, active = well fitted cell-killing curve with a large enough effect; inactive = no such curve, though single readings can be large or run the other way.

Assay: qHTS for Inhibitors of TGF-b: Cytotox Counterscreen
Settings: HepG2 CAGA-GFP viability, ATP luminescence, 18 h; series mostly up to 46.1 µM; activity change, negative = cytotoxicity: at the top concentration
How it was run: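 CellTiter-Glo luminescence gave cytotoxicity after 18 hours at 37 degrees C. The cells were HepG2 CAGA-GFP in 1% FBS DMEM, stimulated with 500 pg/mL TGF-beta after compound addition. %Activity was normalised to no-cell wells (complete cell-killing) and DMSO (no toxicity), and curves were fitted and classified.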
Potency is read from the fitted curve at half-maximal effect.

| Structure (SMILES) | activity change, negative = cytotoxicity [%] | Potency |
| --- | --- | --- |
| CCn1c(CC(=O)Nc2ccc(C)cc2)nnc1SCC(=O)Nc1nc(C)cs1 | -0.792 |  |
| CCOC(=O)c1ccc(N2C(=O)c3n[nH]c(C)c3C2c2ccc(O)c(OC)c2)cc1 (configuration not stated) | -22.1 |  |
| CCOc1ccc(NC(=O)CN(Cc2ccccc2)S(=O)(=O)c2ccc(Cl)cc2)cc1 | -26.9 |  |
| OCCNc1ncnc2oc(-c3ccco3)c(-c3ccco3)c12 | -6.83 |  |
| COCCNC(=O)c1ccc2c(c1)N(Cc1cccc(Cl)c1)C(=O)c1ccccc1S2(=O)=O | -23.1 |  |
| O=C(Nc1ccc2oc(-c3ccc(O)c(Br)c3)nc2c1)c1cc2ccccc2o1 | -4.99 |  |
| O=C(O)c1c(Br)c(Br)c(Br)c(Br)c1C1c2ccc(O)cc2Oc2cc(O)ccc21 | 1.05 |  |
| O=C(Cc1csc(Nc2nc(=S)[nH]c3ccccc23)n1)NCCCN1CCN(c2cccc(Cl)c2)CC1 | -22.2 |  |
| COc1cc(OC)c(N(C)C(=O)c2cc3c(=O)oc4ccccc4c3s2)cc1Cl | -20 |  |
| CCc1ccc(NC(=O)CN2C(=O)C(c3ccccc3)=NC23CCCCCC3)cc1 | -29.3 |  |
| CCn1c2ccccc2c2nnc(SCC(=O)O)nc21 | -10.9 |  |
| O=C(Cn1cc(/C=N/NC(=O)c2cccc(C(F)(F)F)c2)c2ccccc21)Nc1ccc(F)cc1 | -34.7 |  |
| O=C(NC1CCCCC1)C1CCC(CNS(=O)(=O)c2ccccc2)CC1 (configuration not stated) | 0.959 |  |
| COc1ccc(CN2C(CC(=O)Nc3cccnc3)c3ccc(C(F)(F)F)cc3S2(=O)=O)cc1 (configuration not stated) | -2.15 |  |
| CCOc1ccc(OCC)c(NS(=O)(=O)c2ccc3[nH]c(=O)ccc3c2)c1 | -16 |  |
| Cc1ccc2c(c1)N(C(=O)CCC(=O)NCc1ccccc1F)CC(C)O2 (configuration not stated) | -1.52 |  |
| CC1CCCN(Cc2c(O)ccc3c(=O)c(Oc4ccc(C(C)(C)C)cc4)c(C(F)(F)F)oc23)C1 (configuration not stated) | -8.79 |  |
| O=C1Nc2cc(C(=O)N3CCC(N4CCCCC4)CC3)ccc2S/C1=C\c1ccccc1 | -82.5 |  |
| O=c1c2cc(Br)ccc2nc(-c2cccc(Cl)c2)n1O |  | 15.8 µM (active) |
| CCOC(=O)c1c(C)[nH]c2c1-c1ccccc1C(=O)C2=O |  | 1.26 µM (active) |
| COc1ccc(CC(=O)NCc2nnc(SCC(=O)Nc3ncc(C)s3)n2C)cc1 | 2.57 |  |
| O=C(Nc1cc(C(F)(F)F)ccc1Cl)c1ccc2c(c1)CCN2S(=O)(=O)c1ccccc1 | 1.94 |  |
| Brc1cccc[n+]1Cc1cccc(C[n+]2ccccc2Br)c1 | -2.89 |  |
| O=C(CC1NCCc2ccccc21)Nc1cccc(Cl)c1 (configuration not stated) | -10.5 |  |
| COc1ccc(/C=C/C(=O)c2cc(Br)ccc(=O)c2O)cc1 | -35.7 |  |

| Structure (SMILES) | activity change, negative = cytotoxicity [%] | Potency |
| --- | --- | --- |
| O=C(CCSc1ccccc1)N1CCN(c2ccccc2F)CC1 | -4.95 |  |
| OC[C@@H]1O[C@H](n2cnc3c(SCc4ccccc4)ncnc32)[C@H](O)[C@H]1O | -22.8 |  |
| CCCCC(=O)N(C)c1c(CC)nc2c(OCc3ccc(Cl)cc3Cl)cccn12 |  | 12.6 µM (active) |
| Cc1ccc(CNC(=O)CCc2c(C)nn(-c3ccc(N4CCCC4)nn3)c2C)cc1 | -31.6 |  |
| CC(C)(C)CN1C(=O)C(=O)NC[C@H]1Cc1cccc2ccccc12 | 3.08 |  |
| COC(=O)c1ccc(OCC(O)CN(CCO)CC(O)Cn2ccc3ccccc32)cc1 (configuration not stated) | -3.35 |  |
| COc1ccc(Cc2nc3ccc(C(=O)NCc4ccc(OC)cc4OC)cc3o2)cc1 | -13.9 |  |
| Nc1ncc(S(=O)(=O)Nc2ccc(OC(F)(F)F)cc2)cn1 | -7.99 |  |
| CCCn1nc(C(=O)NNC(=O)CSCC(=O)Nc2cc(C)on2)c2ccccc2c1=O |  | 11.2 µM (active) |
| Cc1ccccc1NCC(=O)N/N=C\c1ccc([N+](=O)[O-])s1 |  | 11.2 µM (active) |
| CCOC(=O)c1c(C)[nH]c(C)c1C(=O)COC(=O)/C=C/c1cccc([N+](=O)[O-])c1 | 6.06 |  |
| O=C(Cc1ccc(Br)cc1)NCCN1CCOCC1 | 4.13 |  |
| N=c1n(Cc2ccc(Cl)cc2)c2ccccc2n1CC(O)c1ccco1 (configuration not stated) |  | 12.6 µM (active) |
| CCOC(=O)c1c(NC(=O)C(C)Sc2c[nH]c3ccccc23)sc2c1CCC2 (configuration not stated) |  | 25.1 µM (active) |
| CN1CCN(/[N+]([O-])=N/Oc2ccc([N+](=O)[O-])cc2[N+](=O)[O-])CC1 | -43.6 |  |
| CCOCCCNC(=O)c1cn(CC)c2ccc(S(=O)(=O)N3CCc4ccccc4C3)cc2c1=O | -29 |  |
| CCc1ccc(-c2nn(-c3ccccc3)cc2CSC(=N)N)cc1 |  | 17.8 µM (active) |
| COc1ccccc1C(=O)N/C(=C/c1ccco1)C(=O)Nc1ccc(C(=O)O)cc1 | 11.7 |  |
| COc1cc(OC)c(NC(=O)c2cnc(N3CCCC3)nc2C)cc1Cl | -15.2 |  |
| OCc1cnc(SCc2ccc(F)cc2)n1Cc1ccc(F)cc1 | -24.2 |  |
| O=C(O)C1=C/C(=C/C=[N+]2c3cc(O)c(O[C@H]4OC(CO)[C@@H](O)[C@@H](O)[C@@H]4O)cc3C[C@@H]2C(=O)[O-])C[C@H](C(=O)O)N1 (some centres not stated) | -11.6 |  |
| OC(c1ccc(Cl)cc1)c1ncc(-c2ccc(Cl)cc2)[nH]1 (configuration not stated) |  | 11.2 µM (active) |
| O=C(NC1CC(=O)N(c2ccc(F)cc2)C1)c1ccc(S(=O)(=O)N2CCCC2)cc1 (configuration not stated) | -8.93 |  |
| Cc1ccc2nc(NC(=O)c3nc(SCc4ccccc4F)ncc3Cl)sc2c1 | 7.36 |  |
| CC1CCCCN1S(=O)(=O)c1ccc(F)c(C(=O)Nc2ccccc2C(F)(F)F)c1 (configuration not stated) | -15 |  |

| Structure (SMILES) | activity change, negative = cytotoxicity [%] | Potency |
| --- | --- | --- |
| NC(Cc1ccccc1)c1csc(Nc2cc(Oc3ccccc3)ncn2)n1 (configuration not stated) |  | 31.6 µM (active) |
| CCc1ccc(NC(=O)c2cc3c(=O)n(Cc4cccnc4)ccc3nc2C)cc1 | -25.2 |  |
| COc1ccc(CC(=O)Nc2ccc(-c3nc4ccccc4s3)c(C)c2)cc1 | -2.33 |  |
| CCOC(=O)Cn1c(=O)n(-c2ccccc2OC)c2nc(-c3cccc(F)c3)nc(C(N)=O)c21 | 0.0444 |  |
| Oc1ccccc1-c1nc(/C=C/c2ccc(F)cc2)no1 | -4.32 |  |
| O=C(CSc1nnc(-c2ccncc2)n1-c1ccccc1)Nc1ccc(Cl)c(Cl)c1 | -32.6 |  |
| CCC(C)c1ccc2oc(-c3ccc(NC(=O)c4cc5ccccc5o4)cc3)nc2c1 (configuration not stated) | 0.606 |  |
| COc1ccccc1CN1CCC(CNC(=O)c2cnn(-c3ccccc3Cl)c2C2CCN(C(=O)OC(C)(C)C)CC2)CC1 | -60.3 |  |
| O=C(O)c1ccc(Cn2c(SCc3ccc(F)cc3)nc3ccncc32)cc1 | -0.167 |  |
| CCOc1ccc(N(Cc2ccccc2)C(=O)c2nc(SCC)ncc2Cl)cc1 | -60.2 |  |
| NC(=O)Nc1ccc(/C=C/c2ccnc3ccccc23)cc1 | -31.3 |  |
| Cc1ccc(C=O)cc1Cl | 3.42 |  |
| Cc1nc2c(OCc3ccc(Cl)cc3Cl)cccn2c1N(C)CC1CC1 |  | 11.2 µM (active) |
| CCOc1ccc(C(=O)N2CCN(CCc3ccccn3)CC2)cc1 | 3.93 |  |
| Cc1cccc(NC(=O)c2ccc(COc3ccccc3[N+](=O)[O-])o2)n1 | -26.2 |  |
| Cc1cccc2sc(N(CCCN(C)C)C(=O)CCS(=O)(=O)c3ccccc3)nc12 |  | 7.08 µM (active) |
| CC1(C)Cc2ccccc2-c2c[nH]c(=O)n21 | -4.31 |  |
| Cc1cccc(-c2nc3ccc(C(=O)NCCN4CCN(C)CC4)cc3nc2-c2cccc(C)c2)c1 |  | 12.6 µM (active) |
| CCOC(=O)c1c(NC(=O)C2CCN(S(=O)(=O)c3ccc(Cl)cc3)CC2)sc2c1CCCC2 | 7.04 |  |
| CCN1CCCC1CNC(=O)c1ccc2c(c1)NC(=O)/C(=C\c1ccccc1F)S2 (configuration not stated) |  | 15.8 µM (active) |
| CC(C)(C)c1ccc(C(=O)C[n+]2cccc3cc(Cl)ccc32)cc1 | -92 |  |
| COc1ccc(C(=O)NCC(=O)N/N=C/c2ccc([N+](=O)[O-])s2)cc1OC |  | 11.2 µM (active) |
| Cc1cccc(CS(=O)(=O)c2ncc(Cl)c(C(=O)Nc3ccc(F)cc3)n2)c1 |  | 10 µM (active) |
| COc1ccc(-c2nc3sc(CCNC(=O)C(C)(C)C)c(C)n3n2)cc1 | -8.78 |  |
| Cc1ccc(S(=O)(=O)NCC2CCC(C(=O)N3CCOCC3)CC2)cc1 (configuration not stated) | -27.1 |  |

| Structure (SMILES) | activity change, negative = cytotoxicity [%] | Potency |
| --- | --- | --- |
| O=S(=O)(c1ccc(Cl)cc1)c1nc(-c2ccccc2F)oc1NCCN1CCOCC1 | 16.4 |  |
| CCOc1cc(C2c3c(-c4ccc(Br)cc4)n[nH]c3C(=O)N2c2ccc(Cl)cc2)ccc1O (configuration not stated) |  | 10 µM (active) |
| CC(C)c1nnc(NC(=O)COC(=O)/C=C/c2ccc([N+](=O)[O-])cc2)s1 | 11.7 |  |
| Cc1ccccc1CN1CCC(CNC(=O)c2cc3ccc4cccnc4c3[nH]2)CC1 |  | 12.6 µM (active) |
| CCOc1ccc(-c2n[nH]c3c2C(c2ccccc2OC)N(c2ccc(Br)cc2)C3=O)cc1 (configuration not stated) | -17.9 |  |
| CC(C)c1ccc(S(=O)(=O)Nc2ccc(O)c(Sc3nc4ccccc4s3)c2)cc1 | -40.8 |  |
| COc1ccc(-c2nc3cnccn3c2NC2CCCCC2)cc1-c1cccc(Cl)c1 |  | 12.6 µM (active) |
| Cc1ccc2c(=O)c(C(=O)c3cccc(Cl)c3)cn(CC(=O)NCc3ccccc3)c2n1 | -18.6 |  |
| Cc1ccc(Oc2ccc3c(c2)C(=O)N(c2cccc4cccnc24)C3=O)cc1 | 18.4 |  |
| COc1ccc(-c2cc(C(=O)NCc3cc(OC)c(OC)c(OC)c3)[nH]n2)cc1 | -6 |  |
| O=C(Nc1cccc(-c2cccc(Cl)c2)c1)C1CCN(C2CCC2)CC1 | -73.6 |  |
| COc1ccc(CN2CCCC(CNC(=O)c3ccc(F)cc3)C2)cc1OC (configuration not stated) | -8.02 |  |
| O=C(Nc1ccc(-c2nc3cc(NC(=O)c4ccccc4Cl)ccc3o2)cc1)c1ccccc1Cl | -42.5 |  |
| O=C(CCS(=O)(=O)c1ccccc1)N(Cc1cccnc1)c1nc2c(F)cccc2s1 |  | 7.94 µM (active) |
| O=C1O/C(=C\c2ccc(O)cc2)C(O)=C1c1ccc(O)cc1 | -5.76 |  |
| CCOc1cccc(C(=O)Nc2nnc(S(=O)(=O)N(C)c3ccc(C)cc3)s2)c1 | -6.76 |  |
| CCN(CC)S(=O)(=O)c1ccc(N2CCCC2)c(NC(=O)c2ccc([N+](=O)[O-])o2)c1 | -82.1 |  |
| COc1ccc(OC)c(CNC(=O)c2c3c(nc4ccccc24)C(=O)N(C2CCCCC2)C3)c1 | 1.46 |  |
| NC(=O)C1CCN(C(=O)c2cccc(NC(=O)c3nsc4ccccc34)c2)CC1 | -18 |  |
| CCc1ccc(-c2nn(-c3ccccc3C)cc2C(=O)N2CCN(C3CCS(=O)(=O)C3)CC2)cc1 (configuration not stated) | -12 |  |
| O=C(c1ccco1)N(Cc1cccs1)c1ccc(O)cc1 | -6.33 |  |
| Cc1ccc(CCNC(=O)Cn2c(-c3cccs3)cc3cc(F)ccc32)cc1 | -1.63 |  |
